# Reference: PubChem BioAssay (NCATS)
# Results filed as inconclusive are left out. Activity calls are given as the source filed them. Calls come from the whole dose curve; as a rule, active = well fitted curve in the direction sought with a large enough effect; inconclusive = small, poorly fitted or top-dose-only effect, or another doubt; inactive = no such curve, though single readings can be large; an effect the other way counts as inactive or inconclusive.
# Assay: BET inhibitor-based combinations targeting novel dependencies in MECOM-rearranged (r) AML: UCSD-AML1 cell line (AID 2202235); note: nearly all actives have a fitted effect of over 40% in size
# Conditions: UCSD-AML1 AML cells viability, CellTiter-Glo, 48 h; series mostly up to 46 µM
# Summary of the method: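 Cells at 500/well were exposed for 48 hr to MIPE v5.0 drugs as 11-point dose curves. Viability was read by CellTiter-Glo luminescence and normalized to DMSO and empty-well controls. Activity was expressed as AUC and per-cell-line Z-AUC.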
# Potency is the fitted concentration of half-maximal effect.
row,SMILES,Potency
1,CN(C)C/C=C/C(=O)Nc1ccc(C(=O)Nc2cccc(Nc3ncc(Cl)c(-c4c[nH]c5ccccc45)n3)c2)cc1,132 nM (active)
2,Nc1ccn(C2CO[C@H](CO)O2)c(=O)n1 (some centres undefined),inactive
3,COc1c(OCCCN2CCOCC2)ccc2c3n(c(=NC(=O)c4cnc(N)nc4)nc12)CCN3,42.8 nM (active)
4,CC(C)n1nc(-c2ccc3oc(N)nc3c2)c2c(N)ncnc21,11.8 nM (active)
5,CO[C@@H](C)Cn1c(=O)n(C)c2cnc3ccc(-c4cncc(C(C)(C)O)c4)cc3c21,263 nM (active)
6,C[C@@H](Oc1cc(-c2cnn(C3CCNCC3)c2)cnc1N)c1c(Cl)ccc(F)c1Cl,1660 nM (active)
7,O=C(NOCC1CC1)c1ccc(F)c(F)c1Nc1ccc(I)cc1Cl,16600 nM (active)
8,Cc1ncc(NC(=O)c2ccc(CN3CCN(C)CC3)c(C(F)(F)F)c2)cc1Nc1nccc(-c2cccnc2)n1,inactive
9,COC(=O)Nc1ccc(-c2nc(N3CCOCC3)c3cnn(C4CCN(Cc5cccnc5)CC4)c3n2)cc1,525 nM (active)
10,NC1(Cc2ccc(Cl)cc2)CCN(c2ncnc3[nH]ccc23)CC1,5250 nM (active)
11,c1cncc(CN2CCC(n3ncc4c(N5CCOCC5)nc(-c5ccc6[nH]ccc6c5)nc43)CC2)c1,833 nM (active)
12,Cn1cc(-c2[nH]c3cc(NC(=O)[C@H](N)C4CCCCC4)cc4c3c2C=NNC4=O)cn1,1050 nM (active)
13,COc1ccc(F)c(F)c1C(=O)c1cnc(NC2CCN(S(C)(=O)=O)CC2)nc1N,1660 nM (active)

# Assay: BET inhibitor-based combinations targeting novel dependencies in MECOM-rearranged (r) AML: AML-191 cell line (AID 2202236; note: nearly all actives have a fitted effect of over 35% in size)
# Conditions: AML-191 viability, CellTiter-Glo luminescence, 48 h; series mostly up to 46 µM
# Summary of the method: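 AML cell lines seeded at 500 cells/well, treated with 11-point dose curves for 48 h. Viability by CellTiter-Glo luminescence, normalised to DMSO and empty wells; activity expressed as AUC and per-cell-line Z-transformed AUC.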
row,SMILES,Potency
1,CN(C)C/C=C/C(=O)Nc1ccc(C(=O)Nc2cccc(Nc3ncc(Cl)c(-c4c[nH]c5ccccc45)n3)c2)cc1,0.235 µM (active)
2,C[C@@H](Oc1cc(-c2cnn(C3CCNCC3)c2)cnc1N)c1c(Cl)ccc(F)c1Cl,1.18 µM (active)
3,O=C(NOCC1CC1)c1ccc(F)c(F)c1Nc1ccc(I)cc1Cl,11.8 µM (active)
4,Cc1ncc(NC(=O)c2ccc(CN3CCN(C)CC3)c(C(F)(F)F)c2)cc1Nc1nccc(-c2cccnc2)n1,18.6 µM (active)
5,COC(=O)Nc1ccc(-c2nc(N3CCOCC3)c3cnn(C4CCN(Cc5cccnc5)CC4)c3n2)cc1,1.86 µM (active)
6,COc1ccc(F)c(F)c1C(=O)c1cnc(NC2CCN(S(C)(=O)=O)CC2)nc1N,2.09 µM (active)
